The record followed here is PubChem BioAssay (NCATS).

The subject of assay [1] is HaCat. Briefly: Cytotoxic Profiling of Annotated Libraries Using Quantitative High-Throughput Screening (AID 1296008). Note: nearly all actives have a fitted effect of over 60% in size. Note: potency is the fitted concentration of half-maximal effect. The following applies: Five cell lines viability, CellTiter-Glo ATP luminescence, 48-72 h; max response: active compounds read low. An outline of the steps: (§1)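 Cytotoxicity was measured as CellTiter-Glo ATP luminescence, read after 10 min at room temperature. Compound treatment of the cells lasted 48 or 72 hr at 37 degrees Celsius in a qHTS format.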
(In general: Cellular ATP, detected with luciferase, serves as a proxy for viable cell number.)

Assay [2] concerns KB-3-1. Described as above. The following applies: Five cell lines viability, CellTiter-Glo ATP luminescence, 48-72 h; max response: active compounds read low. The essentials:
as §1

Assay [3] deals with NIH3T3. The assay is described as above. The following applies: Five cell lines viability, CellTiter-Glo ATP luminescence, 48-72 h; max response: active compounds read low. The essentials:
as §1

In assay [4] the test system is HACAT. Briefly: qHTS assay to identify novel small-molecules to repurpose for Merkel cell carcinoma treatment (AID 1296009). Note: nearly all actives have a fitted effect of over 60% in size. Note: potency is the fitted concentration of half-maximal effect. To be noted: MCC and control cell lines, CellTiter-Glo viability, 72 h; at 44.8 µM (top of the series) unless noted. The essentials:
(§2)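 After compound transfer in DMSO, plates were kept 72 hr at 37 degree celsius. Luminescent ATP signal from CellTiter-Glo served as viability measure, normalized against DMSO and no-cell controls.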

The subject of assay [5] is MCC-13. The description is as above. The following applies: MCC and control cell lines, CellTiter-Glo viability, 72 h; series mostly up to 46 µM. An outline of the steps: as §2
In assay [6] the test system is MCC-26. Described as above. The following applies: MCC and control cell lines, CellTiter-Glo viability, 72 h; series mostly up to 46 µM. The essentials: as §2
Assay [7] deals with MKL-1. The assay is described as above. To be noted: MCC and control cell lines, CellTiter-Glo viability, 72 h; series mostly up to 46 µM. The essentials: as §2
Assay [8] relates to MKL-2. The assay is described as above. The following applies: MCC and control cell lines, CellTiter-Glo viability, 72 h; series mostly up to 46 µM. The essentials:
as §2

Assay [9] deals with UISO. The assay is described as above. The following applies: MCC and control cell lines, CellTiter-Glo viability, 72 h; series mostly up to 46 µM. The essentials:
as §2

Assay [10] relates to WaGa. Described as above. The following applies: MCC and control cell lines, CellTiter-Glo viability, 72 h; series mostly up to 46 µM. An outline of the steps:
as §2

The test system of assay [11] is C33A. Briefly: Primary qHTS to identify gynecologic anti-cancer compounds using libraries of approved drugs and bioactive compounds (AID 1345084). Note: nearly all actives have a fitted effect of over 55% in size. To be noted: Gynecologic cancer cell panel viability, ATPlite luminescence, 48 h; series mostly up to 57.5 µM. An outline of the steps: (§3)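 ATP-based viability (ATPlite), 1,000 cells/well, 16 h pre-incubation, 48 h compound at 37 C, 5% CO2, 15 min RT before read.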
(qHTS replaces the single test concentration by a dilution series.)

In assay [12] the test system is CAOV3. The description is as above. The following applies: Gynecologic cancer cell panel viability, ATPlite luminescence, 48 h; series mostly up to 57.5 µM. The essentials:
as §3

Assay [13] deals with CASKI. The description is as above. The following applies: Gynecologic cancer cell panel viability, ATPlite luminescence, 48 h; series mostly up to 57.5 µM. The essentials: as §3
For assay [14], the system named is Es-2. The description is as above. The following applies: Gynecologic cancer cell panel viability, ATPlite luminescence, 48 h; series mostly up to 57.5 µM. An outline of the steps: as §3
The subject of assay [15] is HeLa. Described as above. To be noted: Gynecologic cancer cell panel viability, ATPlite luminescence, 48 h; series mostly up to 57.5 µM. The essentials:
as §3

For assay [16], the system named is JEG-3. Described as above. To be noted: Gynecologic cancer cell panel viability, ATPlite luminescence, 48 h; series mostly up to 57.5 µM. The essentials: as §3
For assay [17], the system named is HEK293T. Briefly: qHTS assay to identify novel small-molecules to repurpose for Merkel cell carcinoma treatment (AID 1296009). Note: nearly all actives have a fitted effect of over 60% in size. Note: potency is the fitted concentration of half-maximal effect. The following applies: MCC and control cell lines, CellTiter-Glo viability, 72 h; at 44.8 µM (top of the series) unless noted. The essentials:
as §2

Assay [18] has as its system NIH3T3. The description is as above. The following applies: MCC and control cell lines, CellTiter-Glo viability, 72 h; at 44.8 µM (top of the series) unless noted. An outline of the steps:
as §2

Assay [19] has as its system Hek293T. The assay can be described thus: Primary qHTS to identify gynecologic anti-cancer compounds using libraries of approved drugs and bioactive compounds (AID 1345084). Note: nearly all actives have a fitted effect of over 55% in size. The following applies: Gynecologic cancer cell panel viability, ATPlite luminescence, 48 h, control line for the selectivity index; series mostly up to 57.5 µM. The essentials: as §3
Assay [20] has as its system OV90. The description is as above. The following applies: Gynecologic cancer cell panel viability, ATPlite luminescence, 48 h; series mostly up to 57.5 µM. An outline of the steps:
as §3

Records with an inconclusive call do not appear. Values without a mark were called inactive. The source made the active and inactive calls. Calls come from the whole dose curve; as a rule, active = well fitted curve in the direction sought with a large enough effect; inconclusive = small, poorly fitted or top-dose-only effect, or another doubt; inactive = no such curve, though single readings can be large; an effect the other way counts as inactive or inconclusive.
% is set by controls: 0 for no effect and ±100 for the full control effect.

As to `C[C@@H](C1=C(CCN(C)C)Cc2ccccc21)c1ccccn1`, the call in assay [1] and in assay [4] was inactive. Further, the values for the max response in assay [2] and in [3] were -6.09% and 1.99%, respectively. Further, the Potency result in [5], in [6], in assay [7], in [8], in [9] and in assay [10] was “inactive” in each case. Besides, the Potency entry in assay [11], in [12], in [13], in assay [14], in [15] and in assay [16] was “inactive” throughout.

Turning to `CC(CCc1ccc2c(c1)OCO2)NN` (configuration not stated), the max response is 2.43% in assay [1] and -13.1% in [2]. For the same compound, the call in [3], in [17] and in [18] was inactive. For the same compound, the Potency result in assay [5], in [6], in [7], in assay [8], in assay [9] and in [10] was “inactive” throughout. Besides, the Potency entry in assay [11], in assay [12], in [13], in assay [14], in [15] and in assay [19] was “inactive” each time. The Potency entry in [16] and in [20] was “inactive” in each case.

Consider `O=C(O)c1ccccc1Nc1cc(Cl)ccc1C(=O)O`, for which, in assay [1], the result was inactive. Moreover, the max response is -6.82% in assay [2] and -15.4% in [3]. Besides, the outcome in assay [4] is “inactive [at 17.4 µM]”. The Potency entry in assay [5], in assay [6], in assay [7], in assay [10], in assay [11] and in assay [12] was “inactive” each time. The Potency entry in assay [13], in [14], in assay [15], in [19] and in assay [16] was “inactive” throughout.

Turning to `CCO[C@H](Cc1ccc(OCCc2ccc(OS(C)(=O)=O)cc2)cc1)C(=O)O`, the call in assay [1] and in assay [4] was inactive. In addition, the max response in [2] was -10.5%; in [3], -1.31%. Further, the Potency result in assay [5], in assay [6], in [7], in [8], in assay [9] and in assay [10] was “inactive” throughout. The Potency entry in [11], in assay [12], in assay [13], in assay [14], in assay [15] and in assay [19] was “inactive” throughout. For the same compound, the Potency result in [16] and in [20] was “inactive” throughout.

For the compound `CC(C)N(CCC(=O)c1ccc2ccccc2c1)Cc1ccccc1`, the outcome in assay [1] and in [4] was “inactive; activator” throughout. In [2], the max response is -5.46%. In assay [3], the Potency was 10.3 µM (active). Further, the Potency entry in assay [11], in assay [12], in [13], in [14], in assay [15] and in assay [19] was “inactive” throughout. Further, the Potency entry in assay [16] and in [20] was “inactive” throughout.

In the case of `C1N2CN3CN1CN(C2)C3`, the results for the max response in assay [1], in [2] and in [3] were -1.63%, -1.26% and -2.39%, respectively. The compound was called inactive in assay [17]. The Potency entry in assay [5], in assay [6], in assay [7], in assay [8], in assay [9] and in assay [10] was “inactive” each time. Besides, the Potency entry in [11], in assay [12], in assay [13], in assay [14], in [15] and in [19] was “inactive” throughout. In addition, the Potency entry in [16] and in assay [20] was “inactive” in each case.

Consider `Oc1ccc(CCNCCCCCCNCCc2ccccc2)cc1O`, for which the outcome in assay [1] and in [4] was inactive. Also, the values for the max response in assay [2] and in assay [3] were -20.6% and -5.45%, respectively. Also, the Potency entry in assay [5], in [6], in assay [14], in assay [15], in assay [19] and in assay [16] was “inactive” throughout. The Potency in [7] is 2.11 µM (active); in assay [8], 0.596 µM (active); in assay [10] it was 10.6 µM (active).

In the case of `CCOC(=O)NNc1nncc2ccccc12`, the call in [1] and in assay [4] was inactive. For the same compound, the results for the max response in assay [2] and in assay [3] were -9.29% and 3.89%, respectively. Moreover, the Potency entry in assay [5], in assay [6], in assay [7], in assay [8], in assay [9] and in assay [10] was “inactive” in each case. Also, the Potency entry in assay [11], in assay [12], in assay [13], in [14], in assay [15] and in assay [19] was “inactive” in each case. Further, the Potency entry in assay [16] and in assay [20] was “inactive” each time.

As for `CC(=O)CC/C=C(\C)CC/C=C(\C)CC/C=C(\C)CCC=C(C)C`, the max response in assay [1] was -9.87%; in [2] it was -13.4%; in [3], -3.99%. The result in assay [17] was inactive. The Potency entry in assay [5], in assay [6], in [7], in assay [8], in assay [9] and in [10] was “inactive” in each case. Also, the Potency entry in assay [11], in [12], in [13], in [14], in [15] and in [19] was “inactive” throughout. Besides, the Potency entry in [16] and in assay [20] was “inactive” each time.

For `COc1cc(NS(=O)(=O)c2ccc(N)cc2)nc(C)n1`, the max response in assay [1] is -7.5%; in assay [3] it was 4.73%. The result in assay [2] and in [17] was inactive. Also, the Potency entry in assay [5], in assay [6], in assay [7], in assay [8], in [9] and in assay [10] was “inactive” throughout. The Potency entry in assay [11], in assay [12], in assay [13], in [14], in [15] and in [19] was “inactive” each time. The Potency result in [16] and in [20] was “inactive” in each case.

In the case of `Cc1cc(O)c2c(O)c3c(O)cccc3cc2c1`, the outcome in assay [1] and in assay [4] was inactive. Further, the max response in assay [2] was -20.5%; in [3], -2.19%. In addition, the Potency entry in assay [5], in assay [6], in assay [7], in [8], in assay [9] and in assay [10] was “inactive” each time. The Potency entry in [11], in [12], in [13], in assay [14], in assay [15] and in [19] was “inactive” each time. The Potency entry in assay [16] and in [20] was “inactive” throughout.

For `C1=CC2C3C=CC(C3)C2C1` (configuration not stated), the values for the max response in assay [1], in assay [2] and in [3] were -9.73%, -6.71% and 0.366%, respectively. Moreover, the outcome in [17] was “inactive [at 92 µM]”. For the same compound, the Potency result in assay [5], in [6], in assay [7], in assay [8], in assay [9] and in assay [10] was “inactive” in each case. Also, the Potency entry in [11], in assay [12], in assay [13], in assay [14], in [15] and in [19] was “inactive” each time. The Potency entry in assay [16] and in [20] was “inactive” throughout.

`CCCCC(CC)COC(=O)c1ccccc1C(=O)O` (configuration not stated): the max response in [1] was -1.62%; in assay [2], -15.1%; in assay [3] it was -2.08%. In assay [17], the outcome was “inactive [at 92 µM]”. Besides, the Potency entry in assay [5], in assay [6], in assay [7], in [8], in assay [9] and in [10] was “inactive” each time. Besides, the Potency result in assay [11], in assay [12], in [13], in assay [14], in assay [15] and in assay [19] was “inactive” in each case. In addition, the Potency entry in assay [16] and in [20] was “inactive” each time.

With `CN(C(=O)C(Cl)Cl)c1ccc(OC(=O)c2ccco2)cc1`, the compound was called inactive in assay [1] and in [4]. Also, the max response in [2] is -7.7%; in assay [3] it was 1.4%. In addition, the Potency entry in assay [5], in assay [6], in [7], in [8], in assay [9] and in [10] was “inactive” in each case. For the same compound, the Potency result in assay [11], in assay [12], in [13], in assay [14], in assay [15] and in [19] was “inactive” in each case. Moreover, the Potency entry in [16] and in [20] was “inactive” throughout.
